Screening results from PubChem.
A selection: hits, their analogues and other compounds. The true share with any hit is near 19%.
IL-1B inflam inh: qHTS for Inhibitors of Inflammasome Signaling: IL-1-beta AlphaLISA Primary Screen. 360,000 tested, 4.7% active. AID 743279, 2014. THP-1 LPS/ATP IL-1B secretion, AlphaLISA, 16 h; active compounds read low. activity change, % at 57.5 µM; in the data active means activity change below about -50%; inconclusive means mostly about -30% to -49%; further: on the % scale 0 is the no-effect control and ±100 the full control effect
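Secreted IL-1B measured by AlphaLISA bead assay after 16 h compound exposure of THP-1 cells; compounds (final up to 57.5 uM) added 1 h before LPS (250 ng/mL) and ATP (1.25 mM) stimulation; lower signal means less secretion.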
TGFb inhibitor: qHTS for Inhibitors of TGF-b; HepG2 CAGA-GFP TGF-b/SMAD3 reporter, GFP fluorescence, 18 h; TGF-beta stimulated, 500 pg/mL final; AID 588855, 2011; 410,000 tested, 1.2% active; Potency, µM (top dose mostly 46.1 µM), inactives show at the top dose activity, negative = inhibition, actives largely listed as inhibitors; further: potency means the concentration at half of the fitted maximal effect; on the % scale 0 is the no-effect control and ±100 the full control effect; nearly all actives have a fitted effect of over 65% in size
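GFP signal (ex488/em500-530) from TGF-beta-stimulated HEPG2 CAGA-GFP cells, 500 pg/mL final, 18 h at 37 degrees C in DMEM plus 1% FBS, normalized to unstimulated and DMSO-stimulated controls.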
TDP1 cell noCPT: qHTS for Inhibitors of human tyrosyl-DNA phosphodiesterase 1 (TDP1): qHTS in cells in absence of CPT; DT40 Tdp1-/- hTDP1 cells, no CPT, ATP luminescence, 48 h; AID 686978, 2013; 420,000 tested, 15% active; Potency, µM (top dose mostly 46.2 µM), without a hit: at the highest dose activity change, negative = growth inhibition, usual class: inhibitors; further: potency means the concentration at half of the fitted maximal effect; on the % scale 0 is the no-effect control and ±100 the full control effect; nearly all actives have a fitted effect of over 55% in size
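Compound effects on proliferation are scored in DT40 Tdp1-/-;hTDP1 cells in the absence of CPT. ATP levels (CellTiter-Glo luminescence) are recorded after a ≥48 hr, 37 °C incubation.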
HepG2 tox: qHTS for Inhibitors of TGF-b: Cytotox Counterscreen; HepG2 CAGA-GFP viability, ATP luminescence, 18 h; Potency, µM (series often up to 46.1 µM), without a hit: top-dose activity change, negative = cytotoxicity, actives largely listed as cytotoxic; 410,000 tested, 0.76% active; further: potency means the concentration at half of the fitted maximal effect
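CellTiter-Glo luminescence gave cytotoxicity after 18 hours at 37 degrees C. The cells were HepG2 CAGA-GFP in 1% FBS DMEM, stimulated with 500 pg/mL TGF-beta after compound addition. %Activity was normalised to no-cell wells (complete cell-killing) and DMSO (no toxicity), and curves were fitted and classified.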
TDP1 inh: qHTS Assay for Inhibitors of Tyrosyl-DNA Phosphodiesterase (TDP1); recombinant TDP1, AlphaScreen DNA substrate cleavage; Potency, µM (top dose mostly 130 µM), without a hit: at the highest dose activity change, negative = inhibition, most hits filed as inhibitors; 350,000 tested, 0.28% active; AID 485290, 2010; further: potency means the concentration at half of the fitted maximal effect; on the % scale 0 is the no-effect control and ±100 the full control effect; nearly all actives have a fitted effect of over 40% in size
Target sequence (Q9NUW8 whole entry, looked up): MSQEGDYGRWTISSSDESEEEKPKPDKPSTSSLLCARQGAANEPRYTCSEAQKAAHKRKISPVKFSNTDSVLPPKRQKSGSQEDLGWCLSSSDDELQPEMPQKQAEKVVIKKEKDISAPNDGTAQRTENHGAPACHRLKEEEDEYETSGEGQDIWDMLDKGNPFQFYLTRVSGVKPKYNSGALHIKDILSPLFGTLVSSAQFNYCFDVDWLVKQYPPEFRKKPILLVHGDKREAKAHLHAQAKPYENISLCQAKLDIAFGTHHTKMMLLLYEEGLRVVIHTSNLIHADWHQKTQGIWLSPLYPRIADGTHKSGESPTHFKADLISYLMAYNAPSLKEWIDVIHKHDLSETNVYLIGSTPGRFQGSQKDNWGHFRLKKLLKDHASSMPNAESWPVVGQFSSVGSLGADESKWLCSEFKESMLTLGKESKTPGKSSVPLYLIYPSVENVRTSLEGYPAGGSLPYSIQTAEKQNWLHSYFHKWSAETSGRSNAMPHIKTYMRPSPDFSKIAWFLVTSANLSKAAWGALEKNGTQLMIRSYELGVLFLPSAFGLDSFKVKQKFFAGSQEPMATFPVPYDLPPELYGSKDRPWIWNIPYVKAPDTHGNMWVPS
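Recombinant human Tdp1 (E. coli-expressed, 1 nM final) preincubated with compounds 15 min at room temperature, then 5'-biotin/3'-phosphotyrosine-FITC DNA substrate (15 nM final) added for 5 min. AlphaScreen beads (10 ug/ml final) added 10 min; cleavage lowers signal.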
TDP1 cell CPT: qHTS for Inhibitors of human tyrosyl-DNA phosphodiesterase 1 (TDP1): qHTS in cells in presence of CPT. chicken DT40 Tdp1-/-;hTDP1 cells + 20 nM CPT, ATP luminescence, 48 h. Potency, µM (top dose mostly 46.2 µM), for the others: at the top dose activity change, negative = growth inhibition, most hits filed as inhibitors. 420,000 tested, 12% active. AID 686979, 2013; further: potency means the concentration at half of the fitted maximal effect; on the % scale 0 is the no-effect control and ±100 the full control effect; nearly all actives have a fitted effect of over 55% in size
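Cell growth measured by CellTiter-Glo luminescence after a minimum 48 h, 37 C compound exposure with 20 nM CPT in Tdp1-knockout DT40 cells stably expressing hTDP1, seeded 400/well; qHTS titration format.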
Starred values were filed as active, the others as inactive; ? = inconclusive; / = no result given; [ ] = another dose, or the depositor's remark. Unless noted, the call rests on the fitted dose curve; in most records, active means well fitted curve in the direction sought with a large enough effect; inconclusive means small, poorly fitted or top-dose-only effect, or another doubt; inactive means no such curve, though single readings can be large; an effect the other way counts as inactive or inconclusive.

SMILES	IL-1B inflam inh	TGFb inhibitor	TDP1 cell noCPT	HepG2 tox	TDP1 inh	TDP1 cell CPT
Cc1cc(C)c(NC(=O)CS(=O)CC(=O)NCCN2CCCCCC2)c(C)c1 (stereo not drawn)	-10	-20%	-25%	0%	9%	12%
COC(=O)C1(C(=O)OC)CC(CO)C(=O)[C@H]1c1ccccc1 (stereo partly drawn)	/	/	/	/	9%	/
CCC(=O)c1c[nH]c(C(=O)NCc2ccccc2OC)c1	17	16%	-25%	7%	/	?
CCOC(=O)c1c(N)nn(C(=O)C(C)C)c1-c1ccccc1	-8	-19%	13µM*	-40%	1%	?
Cc1cccc(OCC(=O)N/N=C\c2cccn2C)c1C	41	-17%	?	6%	6%	-2%
O=C(CN1C(=O)c2ccccc2C1=O)NCC(=O)Nc1ccccc1	24	?	-8%	5%	/	-10%
N=C(N)N=Nc1c(O)[nH]c2ccc(Br)cc12	-24	-8%	-23%	-12%	-2%	6%
CCC1Oc2ccc(C)cc2N(CC(=O)NCc2ccc(OC)cc2)C1=O (stereo not drawn)	/	9%	-15%	-15%	-1%	-27%
CC(=O)c1cc(CN2CCN(CCC(C)C)C(CCO)C2)cs1 (stereo not drawn)	7	4%	?	1%	-4%	16µM*
CCOCc1c(C(=O)Nc2ccc3nc(N4CCOCC4)sc3c2)oc2ccccc12	-16	-24%	?	-39%	1%[56.1 µM]	21µM*
C#Cc1ccc([C@H]2C=C(C(=O)N3CCN(Cc4ccccc4)CC3)O[C@@H](OCc3ccc(CO)cc3)C2)cc1	-23	-24%	18µM*	-19%	3%	16µM*
COc1cccc(N2CC(NC(=O)/C=C\c3ccc4c(c3)OCO4)CC2=O)c1 (stereo not drawn)	/	-1%	-28%	-19%	3%	-15%
Cc1ccccc1Nc1oc(-c2ccccc2)nc1-c1ccccc1	/	/	/	/	11%	/
COc1ccccc1NC(=O)N(Cc1ccc2c(c1)OCO2)Cc1nc2ccccc2c(=O)[nH]1	14	-2%	13µM*	1%	-1%	18µM*
O=C(NCC(c1ccc2c(c1)OCO2)N1CCOCC1)c1cccc(Cl)c1 (stereo not drawn)	/	-7%	?	-9%	-1%	?
C[C@H]1CN([C@@H](C)CO)S(=O)(=O)c2ccc(C3=CCCC3)cc2O[C@@H]1CN(C)C(=O)C1CCCCC1	-51*	?	-111%	-38%	/	-94%
CC(C)(C)CNc1nc(C#N)nc(Nc2ccccc2)n1	/	/	/	/	7%	/
CCN(CC)c1ccc2cc(C=O)c(=O)oc2c1	-19	?	18µM*	-43%	0%	29µM*
CCOC(=O)CN1C(=O)S/C(=C/c2ccc(OC)c([N+](=O)[O-])c2)C1=O	36	5%	?	2%	5%	-21%
CCN(CC)CCN(C(=O)c1ccco1)c1nc2ccc(F)cc2s1	/	4%	-35%	2%	4%	-15%
Brc1ccc2c(c1)OCCOCCOc1cc(Br)ccc1OCCOCCOCCO2	-56*	?	2.9µM*	-41%	3%	5.2µM*
CCCCN1C(=N)N([C@@H](C)CN2CCC[C@H]2CN2C(N)=NC[C@@H]2Cc2ccccc2)C[C@H]1[C@H](C)CC	-17	-25%	?	-5%	-8%	?
O=C(COc1ccccc1F)Nc1ccc2nc(SCC(=O)N3CCCC3)sc2c1	/	0%	13µM*	-30%	5%	?
COCC(C)NC(=O)Cc1ccc(Cl)cc1 (stereo not drawn)	10	2%	12%	2%	/	12%
CO[C@H]1[C@H](NC(=O)c2ccco2)c2ccccc2C12CCN(Cc1cnc(N(C)C)s1)CC2	/	/	-13%	/	/	4%[9.04 µM]
SMILES	IL-1B inflam inh	TGFb inhibitor	TDP1 cell noCPT	HepG2 tox	TDP1 inh	TDP1 cell CPT
Cc1cccc(C)c1NC(=O)Cn1nnc(S(=O)(=O)c2ccccc2)c1N	/	/	-4%	-2%	-14%	-14%
O=C(O)C1=C[C@H](c2csc3ccccc23)C[C@H](OCc2ccc(CO)cc2)O1	1	-17%	12%	4%	6%	-1%
Cc1ccc(C)c(NC(=O)Cn2cc(C(=O)c3ccncc3)c(=O)c3cc(F)ccc32)c1	/	-2%	-3%	6%	2%	-9%
O=C(Nc1ccc(F)c(F)c1)c1ccc(-n2cncn2)c([N+](=O)[O-])c1	?	-9%	?	-8%	0%	8.2µM*
CCNc1ncc2nc(C)c(=O)n(CCc3ccccc3)c2n1	/	/	?	/	/	7.3µM*
C[n+]1ccc(/C=C/c2ccccc2O)c2ccccc21	-56*	-10%	?	0%	1%	?
c1ccc(Oc2cccc(OCCCCN3CCCC3)c2)cc1	0	?	18µM*	-52%	-6%	?
CCN1CCCC1CN(Cc1cc2ccc(C)cc2[nH]c1=O)C(=S)Nc1ccccc1OC (stereo not drawn)	-12	?	21µM*	-37%	8%	?
CC(=O)c1ccc(OCC(=O)OCC(=O)N(CC(C)C)c2c(N)n(Cc3ccccc3)c(=O)[nH]c2=O)cc1	3	0%	-2%	-19%	-4%	11%
Cc1cccc2sc(NC(=O)C3=NN(c4ccccc4)C(=O)CC3)nc12	40	7%	?	-5%	3%	-20%
CCOC(=O)c1sc(C)c2c(=O)n(Cc3ccc(Cl)cc3)c(C)nc12	0	-2%	16µM*	-11%	-1%	23µM*
Cc1cccc(C)c1NCc1nnc(SCC(=O)Nc2nc(-c3ccccc3)cs2)n1-c1ccccc1	25	-17%	2.3µM*	-7%	2%	2.1µM*
CC(C)=CCC/C(C)=C/CNC(=O)C[C@H]1C[C@H](C(=O)N(C(C)C)C(C)C)[C@@]2(C)c3[nH]c4cc(-c5ccco5)ccc4c3CCN2C1=O	-65*	13µM*	?	-46%	2%[56.1 µM]	?
